Compound activity: PubChem, National Center for Advancing Translational Sciences (NCATS)
Sampled rows, rich in hits. Any-hit rate of the full collection: about 8.1%.
ClpP mod: qHTS Assay for Activators of ClpP; ATP-dependent Clp protease proteolytic subunit (Bacillus subtilis (strain 168)), P80244; purified B. subtilis ClpP, FRET peptide cleavage, 20 min; Potency, µM (doses to about 57.5 µM); 340,000 tested, 1.9% active; AID 651965, 2013; active = well fitted falling curve with a large enough effect; inconclusive = small, poorly fitted or top-dose-only effect; inactive = no such curve, though single readings can be large or run the other way; note: the source files actives as falling curves though it sought activators and does not explain the sign; nearly all actives have a fitted effect of over 65% in size
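Buffer: 100 mM Tris/HCl pH8, 100 mM KCl, 0.05% low protease BSA, 2.5% glycerol, 0.01% Tween-20. ClpP 10 microg/mL final; 20 min RT; delta FRET normalized to ADEP and DMSO controls.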
PINK1 expr mod: modulators of PINK1 expression; 410,000 tested, 0.2% active; Potency, µM (titrated, usually from 76.6 µM), actives largely listed as activators; PINK1 immunofluorescence, high-content cytometry, 24 h; AID 624263; active = well fitted activation curve with a large enough effect; inconclusive = small, poorly fitted or top-dose-only effect; cell line not stated here; note: nearly all actives have a fitted effect of over 65% in size
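Cells are seeded, rested 12 hours, then given compound at five concentrations or DMSO for 24 hours. After fixation, blocking and antibody staining, PINK1 amount and mitochondrial localization are scored; CCCP serves as control.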
VP16 counter: Gal4-VP16 reporter inhibition counter-screen. Drosophila S2 Gal4-VP16 UAS-luciferase, luminescence, 20 h. Potency, µM (highest dose often 53.6 µM), hits mostly inhibitors. 310,000 tested, 3.5% active;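 note: Gal4-VP16 expression switched on by copper sulfate through the metallothionein promoter; nearly all actives have a fitted effect of over 50% in size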
Epigenetic derep: epigenetic control regulation, reporter derepression. AID 1865. murine LDR cells, GFP reporter derepression, 30 h. Potency, µM (highest dose often 53.9 µM), actives largely listed as activators. 280,000 tested, 0.2% active; note: nearly all actives have a fitted effect of over 60% in size
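Derepression of a silenced CMV-GFP reporter in murine LDR cells is scored by enumerating GFP-positive cells with a laser-scanning microplate cytometer after 30 hours of treatment at 37 C.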
RORg inh: ROR gamma (mouse) transcription inhibition. P51450. Drosophila S2 Gal4-RORgamma UAS-luciferase reporter, 20 h. Potency, µM (highest dose often 53.6 µM), most hits filed as inhibitors. 310,000 tested, 5.4% active; note: nearly all actives have a fitted effect of over 60% in size
Target sequence (P51450 whole entry, looked up, the tested form may be a part): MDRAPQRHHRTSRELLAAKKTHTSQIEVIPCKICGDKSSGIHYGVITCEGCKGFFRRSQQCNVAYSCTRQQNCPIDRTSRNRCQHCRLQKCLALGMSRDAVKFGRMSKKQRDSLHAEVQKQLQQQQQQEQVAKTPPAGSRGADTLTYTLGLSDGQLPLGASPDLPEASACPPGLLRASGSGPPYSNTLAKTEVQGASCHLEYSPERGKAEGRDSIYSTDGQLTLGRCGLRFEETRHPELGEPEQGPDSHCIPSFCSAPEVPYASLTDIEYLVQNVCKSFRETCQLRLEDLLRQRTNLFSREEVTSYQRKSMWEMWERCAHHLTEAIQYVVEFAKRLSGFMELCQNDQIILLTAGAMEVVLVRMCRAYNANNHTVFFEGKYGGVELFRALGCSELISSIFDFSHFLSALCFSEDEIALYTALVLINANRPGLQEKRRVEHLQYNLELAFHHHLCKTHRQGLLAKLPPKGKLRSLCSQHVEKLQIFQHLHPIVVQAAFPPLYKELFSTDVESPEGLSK
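Stable Schneider cell line, Gal4 DNA-binding domain fused to ROR gamma, UAS-luciferase. Cmpd 1 hr RT → CuSO4 700 uM final → 20 hr RT → luciferase reagent 10 min → luminescence.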
Sfp inh: blocks B. subtilis Sfp PPTase activity. Q9F4F7. Biochemical Sfp PPTase activity, qHTS. Potency, µM, hits mostly inhibitors. 310,000 tested, 3.5% active. AID 1490;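 note: the enzyme is Sfp with the accession as filed and its product quenches rhodamine fluorescence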
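Reaction rates are the 30-min fluorescence difference (ex 525, em 598 nm) in wells containing 15 nM Sfp, 5 uM rhodamine-CoA and 12.5 uM BHQ-2-YbbR at pH 7.6 with 10 mM MgCl2.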
Large screens that a line does not name were inactive. Unless noted, calls come from the whole dose curve; as a rule, active = well fitted curve in the direction sought with a large enough effect; inconclusive = small, poorly fitted or top-dose-only effect, or another doubt; inactive = no such curve, though single readings can be large; an effect the other way counts as inactive or inconclusive.

C/C(=C\C(=O)Nc1nccs1)c1ccccc1	VP16 counter 11.2µM, RORg inh 8.91µM
c1ccc2c(N3CCCCC3)nc(N3CCCCC3)nc2c1	PINK1 expr mod inconclusive, RORg inh inconclusive, Sfp inh inconclusive
CCCCCn1c(=O)[nH]c2cc(C(=O)NCc3ccc(F)cc3)ccc2c1=O	none (no result: VP16 counter, RORg inh, Sfp inh)
Nc1c(Cl)cc(Cl)cc1C(=O)OCC(=O)N1CCCC1=O	none (no result: ClpP mod, VP16 counter, Epigenetic derep, RORg inh, Sfp inh)
COc1ccc2c(c1)C(=NNC(=O)c1ccccn1)c1cc(OC)ccc1-2	VP16 counter 4µM, RORg inh 2.8µM, Sfp inh inconclusive (no result: ClpP mod)
COc1ccccc1-c1cc(C(=O)N/N=C\c2cn(C)nc2C)c2ccccc2n1	RORg inh inconclusive
C[C@@H](NC(=O)c1nc[nH]c1C(=O)N[C@@H](Cc1ccccc1)C(=O)OCc1ccccc1)c1ccccc1	VP16 counter 7.1µM, RORg inh 5.6µM
CCC/C=N/NC(=O)c1cccc(Br)c1	RORg inh inconclusive (no result: ClpP mod)
CCP(=O)(c1ccccc1)C(C)(C)O (stereo unspecified)	ClpP mod 16µM
COc1ccc(N2C(=O)CC(C#N)=C2N)cc1	RORg inh inconclusive (no result: ClpP mod)
CC(C)(C)c1nnc(NC(=O)c2cccs2)s1	VP16 counter inconclusive, RORg inh 17.8µM
N#Cc1c(N)nc2c(c1-c1cccnc1)CCCCC2	none
O=C(NCc1ccccc1)c1nn(-c2ccccc2)nc1CO	ClpP mod 32µM (no result: VP16 counter, RORg inh, Sfp inh)
C/C(CC(=O)Nc1cccc(C(F)(F)F)c1)=N\NC(=O)Cc1ccccc1	RORg inh inconclusive (no result: ClpP mod)
COc1ccc(-n2cnnc2SC(C)c2nc3sc(C)c(C)c3c(=O)[nH]2)cc1 (stereo unspecified)	Sfp inh 89.1µM (no result: ClpP mod, PINK1 expr mod)
Cc1cc(C(=O)N2CCN(S(=O)(=O)c3ccccc3C#N)CC2)c(C)o1	none (no result: VP16 counter, Epigenetic derep, RORg inh, Sfp inh)
O=C(NC(=S)NC1CCCc2ccccc21)c1ccco1 (stereo unspecified)	VP16 counter inconclusive, RORg inh 7.1µM (no result: ClpP mod)
Cn1c(-c2ccc3nc(N)sc3c2)nc2cc(N)ccc21	ClpP mod 10µM, VP16 counter inconclusive
CCOc1ccccc1NS(=O)(=O)c1ccc2c(c1)CC(C)N2C(=O)C1CCC1 (stereo unspecified)	none (no result: VP16 counter, RORg inh, Sfp inh)
Cc1ccc(C2C(C(=O)c3ccco3)=C(O)C(=O)N2c2nnc(C)s2)cc1 (stereo unspecified)	Sfp inh 89µM
O=C1N/C(=N\c2ccccn2)SC1Cc1ccc(Cl)cc1 (stereo unspecified)	VP16 counter 3.16µM, RORg inh 2µM (no result: ClpP mod)
CC(C)Cc1ccc(/C=C/C(=O)NC2CC2)cc1	PINK1 expr mod inconclusive, VP16 counter 16µM, RORg inh inconclusive
CCOc1ccc2nc(SC3CC(=O)N(c4ccc(OC)cc4)C3=O)sc2c1 (stereo unspecified)	VP16 counter inconclusive, RORg inh 15.8µM
CCOc1ccccc1N1C(=O)c2ccccc2N/C1=C\N1CCN(C(=O)c2ccco2)CC1	none (no result: VP16 counter, Epigenetic derep, RORg inh, Sfp inh)
Cc1ccc(CC(=O)Nc2nccs2)cc1C	VP16 counter 2.51µM, RORg inh inconclusive (no result: ClpP mod, Epigenetic derep)
CN(c1ccccc1)S(=O)(=O)c1ccc(NC(=O)c2nc(S(C)(=O)=O)ncc2Cl)cc1	VP16 counter 2.82µM, RORg inh 6.31µM, Sfp inh 28.2µM
CC(C)[C@H]1c2ccc(F)cc2CC[C@@]1(CCN(C)CCCc1nc2ccccc2[nH]1)OC(=O)C1CC1	VP16 counter inconclusive, RORg inh inconclusive, Sfp inh 45µM
CNC(=S)N1CCN(c2c(F)cc3c(=O)c(C(=O)O)cn(C4CC4)c3c2OC)CC1C (stereo unspecified)	ClpP mod 28.2µM
COc1ccc(Cc2nc3ccccc3n2CC(=O)N/N=C/c2ccc(O)cc2)cc1OC	none
COc1ccc(-c2nc(CSc3nncn4c3cc3oc(C)cc34)c(C)o2)cc1	none (no result: VP16 counter, RORg inh, Sfp inh)
CCCOc1ccc(CCc2n[nH]c(=S)n2Cc2ccccc2)cc1	VP16 counter 1.3µM, RORg inh 2µM
C(/Oc1ccccc1)=C1\Nn2c(nnc2-c2cc(-c3ccccc3)n[nH]2)S1	none (no result: VP16 counter, Epigenetic derep, RORg inh, Sfp inh)
COc1ccc(N=C/C=C2\C=C(c3ccccc3)OC(C)(C)O2)cc1	Epigenetic derep inconclusive, Sfp inh 79µM
Nc1c2c(nc3ccc(Br)cc13)N(Cc1ccccc1)CC2	PINK1 expr mod inconclusive, RORg inh inconclusive, Sfp inh inconclusive
O=C1c2ccccc2NC(c2ccncc2)N1c1ccccn1 (stereo unspecified)	ClpP mod 28µM
CCCOc1ccc(CCc2n[nH]c(=S)n2-c2ccccc2)cc1	RORg inh 2.8µM
Cc1cc(=O)oc2cc(OCC(O)CN3CCc4ccccc4C3)ccc12 (stereo unspecified)	ClpP mod inconclusive
CC1CCCCN1c1nnc(NC(=O)Nc2ccccc2F)s1 (stereo unspecified)	none (no result: VP16 counter, RORg inh, Sfp inh)
COc1ccc(-c2ccc(-c3noc(-c4ccccc4)n3)c(OC)n2)cc1	PINK1 expr mod inconclusive
COc1ccccc1-c1cc(C(=O)N/N=C/C=C/c2ccccc2[N+](=O)[O-])c2ccccc2n1	VP16 counter 11µM, RORg inh 8.9µM
CCNc1nc(NCC)nc(N/N=C(\C)c2ccc(OC)cc2)n1	VP16 counter inconclusive, RORg inh 7.08µM
COc1ccccc1N1C(=O)c2ccccc2NC1c1ccncc1 (stereo unspecified)	ClpP mod inconclusive
CCOc1ccc(OCC(=O)Nc2c(C(=O)Nc3ccc(C)cc3)oc3ccccc23)cc1	none (no result: VP16 counter, RORg inh, Sfp inh)
